# Experimental data taken from PubChem BioAssay (Tox21).
# Values joined by “and” are separate entries in the source; they are usually repeats but may differ in a detail not shown here. Equal entries are not always repeated. Results filed as inconclusive are left out. Entries that show only a call come without a potency. Some structures have more than one record in an assay (separate samples or runs), and their calls can disagree. Active and inactive are the calls of the source. Unless noted, the call rests on the fitted dose curve; in most records, active means well fitted curve in the direction sought with a large enough effect in the repeat runs; inconclusive means weak or mixed curves; inactive means no such curve, though single readings can be large; an effect the other way counts as inactive or inconclusive.
# Columns and labels:
# [1] = qHTS assay for small molecule agonists of the p53 signaling pathway (AID 651631; calls by dose curve; further: nearly all actives have a fitted effect of over 15% in size; further: potency means the concentration at half of the fitted maximal effect)
# Outline: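 Beta-lactamase reporter activity under p53 response elements was quantified in HCT-116 cells by FRET fluorescence, following 16 h incubation with test compounds at 37 °C and 2 h substrate development at room temperature.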
# [2] = qHTS assay for small molecules that induce genotoxicity in human embryonic kidney cells expressing luciferase-tagged ATAD5 (AID 651632); further: nearly all actives have a fitted effect of over 15% in size
# Outline: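 ATAD5-luc HEK293T, 2,000 cells/well; cpd or DMSO pin-transferred; 16 hr, 37C/5% CO2; Amplite 30 min RT; luminescence.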
# [3] = qHTS assay for small molecule agonists of the p53 signaling pathway - cell viability (AID 651633; calls by dose curve; further: nearly all actives have a fitted effect of over 30% in size; further: potency means the concentration at half of the fitted maximal effect)
# Outline: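 Viability counter-read: CellTiter-Glo luminescence (30 min, room temperature) in the same p53RE-bla plates. These plates had been exposed to compounds for 16 h at 37 C.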
# [4] = qHTS assay for small molecules that induce genotoxicity in human embryonic kidney cells expressing luciferase-tagged ATAD5 - cell viability (AID 651634; calls by dose curve; further: nearly all actives have a fitted effect of over 25% in size)
# Outline: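 Fluorescence from CellTiter-Fluor, reporting protease activity within live cells, served as the viability read-out. HEK293T cells carrying luciferase-tagged ATAD5 had been treated with compound for 15.5 hr at 37C.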
# [5] = qHTS assay for small molecule disruptors of the mitochondrial membrane potential - cell viability (AID 720634; calls by dose curve; further: nearly all actives have a fitted effect of over 20% in size; further: potency means the concentration at half of the fitted maximal effect)
# Outline: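 Cells: HepG2, 2,000/well, attached overnight. Compound 1 hr, 37 C/5% CO2. +m-MPI dye, +CellTiter-Glo 30 min RT. Readout: luminescence (ATP).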
# [6] = qHTS assay for small molecule disruptors of the mitochondrial membrane potential (AID 720635); further: potency means the concentration at half of the fitted maximal effect
# Outline: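 Mitochondrial membrane potential tracked with Mito-MPS dye, red aggregates (ex 540/em 590 nm) against green monomers (ex 490/em 535 nm). Compound treatment 1 hr at 37C, dye 30 min in HepG2.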
# [7] = qHTS assay to test for compound auto fluorescence at 590 nm (red) in HepG2 cells (AID 720674)
# Outline: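 Red autofluorescence (Ex/Em 540/590 nm, Rose Bengal sodium equivalents) was measured in HepG2 cells, 2,000 per well in MEM plus 10% FBS, plated overnight at 37 C. Readings were taken 1 hr after adding 23 nL compound or DMSO, at 37 C and 5% CO2.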
# [8] = qHTS assay to test for compound auto fluorescence at 535 nm (green) in HepG2 cells (AID 720675)
# [9] = qHTS assay to test for compound auto fluorescence at 460 nm (blue) in HEK293 cells (AID 720678)
# Outline: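 Cells were seeded and left to adhere for 4-5 hr at 37C. Compounds were then pin-transferred. After an overnight incubation at 37C under 5% CO2, intrinsic fluorescence at 405/460 nm was measured and referenced to triamterene.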
# [10] = qHTS assay to test for compound auto fluorescence at 590 nm (red) in HEK293 cells (AID 720679)
# Outline: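 Each well held 2,000 HEK293 cells in medium containing 10% dialyzed FBS. Following 4-5 hr attachment at 37C, 23 nL test compound or DMSO was added; plates sat overnight, and red fluorescence (540/590nm) was recorded.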
# [11] = qHTS assay to test for compound auto fluorescence at 535 nm (green) in HEK293 cells (AID 720680)
# [12] = qHTS assay to test for compound auto fluorescence at 460 nm (blue) in HEK293 cell free culture (AID 720681)
# Outline: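 Blue fluorescence (Ex 405/Em 460 nm, triamterene-equivalent) was read immediately after pin transfer of compound or DMSO into medium (DMEM, 10% FBS) without cells.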
# [13] = qHTS assay to test for compound auto fluorescence at 590 nm (red) in HEK293 cell free culture (AID 720683)
# Outline: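 Red-channel autofluorescence of compounds in culture medium (DMEM, 10% FBS), no cells, measured at 540/590 nm. Rose Bengal sodium is the reference fluorophore for equivalence.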
# [14] = qHTS assay to test for compound auto fluorescence at 590 nm (red) in HepG2 cell free culture (AID 720684)
# Outline: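 Plate contents were MEM with 10% FBS plus test compound or DMSO, no cells. Fluorescence was recorded with 540 nm excitation and 590 nm emission.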
# [15] = qHTS assay to test for compound auto fluorescence at 460 nm (blue) in HepG2 cell free culture (AID 720685)
# Outline: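 Compound (23 nL) or DMSO pinned into cell-free MEM with 10% FBS; blue fluorescence read at 405/460 nm excitation/emission, expressed as auto-fluorescence equivalency to triamterene.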
# [16] = qHTS assay to test for compound auto fluorescence at 535 nm (green) in HepG2 cell free culture (AID 720686)
# [17] = qHTS assay to test for compound auto fluorescence at 460 nm (blue) in HepG2 cells (AID 720687); further: potency means the concentration at half of the fitted maximal effect
# Outline: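 Blue-channel autofluorescence (Ex/Em 405/460 nm, triamterene-equivalent) was measured after 1 hr compound exposure at 37 C, 5% CO2. Cells were HepG2, plated overnight at 37 C in MEM plus 10% FBS.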
# [18] = biological target: Glucocorticoid receptor (Homo sapiens) (UniProt P04150); assay: qHTS assay to identify small molecule agonists of the glucocorticoid receptor (GR) signaling pathway (AID 720691; active means well fitted activation curve with a large enough effect in the signal ratio in the repeat runs, not every such curve was filed as active; the % refers to the signal ratio); settings: GR-bla HeLa, beta-lactamase reporter ratio, 18 h; activation: at 62.4 µM (top of the series)
# Outline: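 Fluorescence intensity from LiveBLAzer B/G FRET substrate (2 h, room temperature) reports beta-lactamase expression driven by the glucocorticoid response element in GR-bla HeLa cells after 18 h compound exposure at 37 C.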
# [19] = biological target: Glucocorticoid receptor (Homo sapiens) (UniProt P04150); assay: qHTS assay to identify small molecule antagonists of the glucocorticoid receptor (GR) signaling pathway (AID 720692; active means well fitted inhibition curve with a large enough effect in the signal ratio in the repeat runs, not every such curve was filed as active; the % refers to the signal ratio; further: potency means the concentration at half of the fitted maximal effect)
# Outline: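 HeLa GR-bla cells; cmpd + dex 5 nM final, 18 h 37 C; LiveBLAzer B/G FRET substrate 2 h RT; fluorescence intensity read. Antagonist mode, qHTS.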
# [20] = qHTS assay to test for compound auto fluorescence at 535 nm (green) in HEK293 cell free culture (AID 720682)
# Outline: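 Each library compound, or DMSO control, is added by pintool to medium alone, comprising DMEM and 10% FBS. Emission at 535 nm following 485 nm excitation is quantified against fluorescein.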
# Tags describe the fitted curve by direction and shape or compound fluorescence and quenching.
# Chain of Glucocorticoid receptor (Homo sapiens) (P04150 whole entry, looked up): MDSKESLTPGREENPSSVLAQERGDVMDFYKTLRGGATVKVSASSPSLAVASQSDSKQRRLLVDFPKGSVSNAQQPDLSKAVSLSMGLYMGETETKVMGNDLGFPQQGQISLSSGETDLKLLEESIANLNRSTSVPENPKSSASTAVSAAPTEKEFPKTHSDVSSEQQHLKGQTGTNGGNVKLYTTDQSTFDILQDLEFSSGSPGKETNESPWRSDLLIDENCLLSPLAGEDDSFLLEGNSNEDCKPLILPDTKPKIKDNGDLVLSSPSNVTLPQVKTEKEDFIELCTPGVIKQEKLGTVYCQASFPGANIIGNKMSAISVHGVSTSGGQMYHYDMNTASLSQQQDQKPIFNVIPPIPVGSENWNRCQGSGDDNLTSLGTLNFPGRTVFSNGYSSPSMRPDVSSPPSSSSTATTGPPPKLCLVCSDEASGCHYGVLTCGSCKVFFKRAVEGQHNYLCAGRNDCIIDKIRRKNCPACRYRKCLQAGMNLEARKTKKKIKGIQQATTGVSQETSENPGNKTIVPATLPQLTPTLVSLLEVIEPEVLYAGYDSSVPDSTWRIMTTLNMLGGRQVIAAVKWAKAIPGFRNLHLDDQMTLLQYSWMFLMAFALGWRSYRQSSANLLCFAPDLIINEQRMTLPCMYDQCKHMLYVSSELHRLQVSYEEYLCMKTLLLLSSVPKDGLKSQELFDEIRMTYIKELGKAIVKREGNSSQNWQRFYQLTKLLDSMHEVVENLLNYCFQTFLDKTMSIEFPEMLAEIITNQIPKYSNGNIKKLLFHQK
Compound,Potency [1],Potency [2],Potency [3],Potency [4],Potency [5],Potency [6],outcome [7],Potency [8],Potency [9],outcome [10],outcome [11],Potency [12],outcome [13],outcome [14],Potency [15],Potency [16],Potency [17],Potency [18],Potency [19],outcome [20]
CC(C)Cc1ccc([C@H](C)C(=O)O)cc1,inactive,inactive,inactive,inactive,inactive,inactive,inactive,inactive,inactive,inactive,inactive,inactive,inactive,inactive,inactive,inactive,inactive,inactive,inactive,
COc1ccc([C@@H]2CC(=O)c3c(O)cc(O[C@@H]4O[C@H](CO[C@@H]5O[C@@H](C)[C@H](O)[C@@H](O)[C@H]5O)[C@@H](O)[C@H](O)[C@H]4O)cc3O2)cc1O,inactive,inactive,inactive,inactive,inactive,inactive,inactive,inactive,inactive,inactive,inactive,inactive,inactive,inactive,inactive,inactive,inactive,inactive,inactive,inactive
CCCC(CCC)C(=O)OC1C[C@H]2CC[C@@H](C1)[N+]2(C)C (stereo partly specified),inactive,inactive,inactive,inactive,inactive,inactive,inactive,inactive,inactive,inactive,,inactive,inactive,inactive,inactive,inactive,inactive,,,inactive
O=C(CCCN1CCN2CCCC2C1)c1ccc(F)cc1 (stereo unspecified),inactive,inactive,inactive,inactive,inactive,inactive,inactive,inactive,inactive,inactive,inactive,inactive,inactive,inactive,inactive,inactive,inactive,inactive,inactive,inactive
CC(C)=CCC/C(C)=C/CC/C(C)=C/CC/C=C(\C)CC/C=C(\C)CCC=C(C)C,inactive,inactive,inactive,inactive,inactive,inactive,inactive,inactive,inactive,inactive,inactive,inactive,inactive,inactive,inactive,inactive,inactive,inactive,inactive,inactive
NC(=O)[C@@H]1CCCN1C(=O)[C@H](Cc1cnc[nH]1)NC(=O)[C@@H]1CCC(=O)N1,inactive,inactive,inactive,inactive,inactive,inactive,inactive,inactive,inactive,inactive,inactive,inactive,inactive,inactive,inactive,inactive,inactive,inactive,inactive,inactive
O=C(O)COc1ccc(C(=O)c2cccs2)c(Cl)c1Cl,inactive,inactive,inactive,inactive,inactive,inactive,inactive,inactive,inactive,inactive,inactive,inactive,inactive,inactive,inactive,inactive,,inactive,inactive,
O=C1c2ccccc2CN2C(=O)c3ccccc3CN12,inactive,inactive,inactive,inactive,inactive,inactive,inactive,inactive,inactive,inactive,inactive,inactive,inactive,inactive,inactive,inactive,inactive,inactive,inactive,inactive
COc1cc(/C=C/C(=O)CC(=O)/C=C/c2ccc(O)c(OC)c2)ccc1O,13.3 µM (active) and 13.8 µM (active),inactive,18.8 µM (active) and 54.8 µM (active),inactive,11.9 µM (active) and 21.8 µM (active),750 nM (active) and 1.68 µM (active) and 548 nM (active),inactive,inactive,inactive,inactive,inactive,inactive,inactive,inactive,,inactive,39.8 µM [fluorescent] (active),inactive,23.9 µM (active) and inactive,inactive
Nc1nc(/C(=C/CC(=O)O)C(=O)N[C@@H]2C(=O)N3C(C(=O)O)=CCS[C@H]23)cs1,inactive,inactive,inactive,inactive,inactive,inactive,inactive,inactive,inactive,inactive,inactive,inactive,inactive,inactive,inactive,inactive,inactive,inactive,inactive,
CN(C)CCC(O)(c1ccccc1)c1ccccc1Cl (stereo unspecified),inactive,inactive,inactive,inactive,inactive,inactive,inactive,inactive,inactive,inactive,inactive,inactive,inactive,inactive,inactive,inactive,inactive,inactive,inactive,
CC(C)COC(=O)OCN1C(=O)CN(CCN2CC(=O)N(COC(=O)OCC(C)C)C(=O)C2)CC1=O,3.76 µM (active),inactive,inactive,inactive,inactive,inactive,inactive,inactive,inactive,inactive,inactive,inactive,inactive,inactive,inactive,inactive,,inactive,inactive,inactive
S=C1NC=NC2N=CNC12 (stereo unspecified),3.44 µM (active),inactive,545 nM (active),inactive,inactive,4.86 µM (active),inactive,inactive,inactive,inactive,inactive,inactive,inactive,inactive,inactive,,inactive,,,
